Results published in the supplement of paper PMC11865577.

What was measured:
Assay in all cases: normalised indicator fluorescence (fraction of RNA + indicator signal without compound); higher = less displacement of indicator (weaker competition)
Conditions in all cases: compound concentration: 5 uM, 30 min
hsa-mir-191 loop = test system: hsa-mir-191 loop
How it was run: (§1)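 Values are ratios: indicator fluorescence, less a buffer-plus-indicator blank, over the RNA-plus-indicator signal with no compound, as the mean of two independent experiments. This displacement screen used TO-PRO-1 or TO-PRO-3 with RNA in 96-well plates, in 20 mM phosphate pH 7.0, 20 mM NaCl, 80 mM KCl. Compounds went in at about 5 uM final, and readings were taken after 30 min on an Infinite 200 PRO at 485 or 620 nm excitation.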

hsa-mir-21 loop = test system: hsa-mir-21 loop
How it was run: as §1

hsa-mir-221 loop = test system: hsa-mir-221 loop
How it was run: as §1

hsa-mir-374a loop = test system: hsa-mir-374a loop
How it was run: as §1

hsa-mir-6850 loop = test system: hsa-mir-6850 loop
How it was run: as §1

[1] = indicator: TO-PRO-1 0.1 uM, RNA concentration: 0.1 uM
[2] = indicator: TO-PRO-3 0.5 uM, RNA concentration: 0.5 uM

## OC[C@H]1O[C@@H](Oc2ccc(O)cc2)[C@H](O)[C@@H](O)[C@@H]1O [Arbutin]
hsa-mir-191 loop; [1]
  normalised indicator fluorescence: 0.981
hsa-mir-191 loop; [2]
  normalised indicator fluorescence: 1.07
hsa-mir-21 loop; [1]
  normalised indicator fluorescence: 1.01
hsa-mir-21 loop; [2]
  normalised indicator fluorescence: 1.03
hsa-mir-221 loop; [1]
  normalised indicator fluorescence: 1.08
hsa-mir-221 loop; [2]
  normalised indicator fluorescence: 1.04
hsa-mir-374a loop; [1]
  normalised indicator fluorescence: 1.13
hsa-mir-374a loop; [2]
  normalised indicator fluorescence: 1.04
hsa-mir-6850 loop; [1]
  normalised indicator fluorescence: 0.964
hsa-mir-6850 loop; [2]
  normalised indicator fluorescence: 1.07

## Nc1c(Br)cc(Br)cc1CN[C@H]1CC[C@H](O)CC1 [Ambroxol]
hsa-mir-191 loop; [1]
  normalised indicator fluorescence: 0.949
hsa-mir-191 loop; [2]
  normalised indicator fluorescence: 1.04
hsa-mir-21 loop; [1]
  normalised indicator fluorescence: 0.88
hsa-mir-21 loop; [2]
  normalised indicator fluorescence: 1.17
hsa-mir-221 loop; [1]
  normalised indicator fluorescence: 1.04
hsa-mir-221 loop; [2]
  normalised indicator fluorescence: 1.02
hsa-mir-374a loop; [1]
  normalised indicator fluorescence: 1.16
hsa-mir-374a loop; [2]
  normalised indicator fluorescence: 1.12
hsa-mir-6850 loop; [1]
  normalised indicator fluorescence: 0.965
hsa-mir-6850 loop; [2]
  normalised indicator fluorescence: 1.06

## O=c1c(O)c(-c2ccccc2)oc2cc(O)cc(O)c12 [Galangin]
hsa-mir-191 loop; [1]
  normalised indicator fluorescence: 1.05
hsa-mir-191 loop; [2]
  normalised indicator fluorescence: 1.08
hsa-mir-21 loop; [1]
  normalised indicator fluorescence: 1
hsa-mir-21 loop; [2]
  normalised indicator fluorescence: 1.04
hsa-mir-221 loop; [1]
  normalised indicator fluorescence: 1.03
hsa-mir-221 loop; [2]
  normalised indicator fluorescence: 1.22
hsa-mir-374a loop; [1]
  normalised indicator fluorescence: 1.11
hsa-mir-374a loop; [2]
  normalised indicator fluorescence: 1.3
hsa-mir-6850 loop; [1]
  normalised indicator fluorescence: 0.971
hsa-mir-6850 loop; [2]
  normalised indicator fluorescence: 1.07

## Fc1ccc(-c2nc3n(c2-c2ccncc2)CCS3)cc1
hsa-mir-191 loop; [1]
  normalised indicator fluorescence: 1.08
hsa-mir-191 loop; [2]
  normalised indicator fluorescence: 1.08
hsa-mir-21 loop; [1]
  normalised indicator fluorescence: 0.993
hsa-mir-21 loop; [2]
  normalised indicator fluorescence: 1.02
hsa-mir-221 loop; [1]
  normalised indicator fluorescence: 1.07
hsa-mir-221 loop; [2]
  normalised indicator fluorescence: 1.13
hsa-mir-374a loop; [1]
  normalised indicator fluorescence: 1.09
hsa-mir-374a loop; [2]
  normalised indicator fluorescence: 1.18
hsa-mir-6850 loop; [1]
  normalised indicator fluorescence: 0.947
hsa-mir-6850 loop; [2]
  normalised indicator fluorescence: 1.04

## COc1nccnc1NS(=O)(=O)c1ccc(NC(=O)/C=C/c2ccc([N+](=O)[O-])s2)cc1 [Necrosulfonamide]
hsa-mir-191 loop; [1]
  normalised indicator fluorescence: 1.12
hsa-mir-191 loop; [2]
  normalised indicator fluorescence: 1.02
hsa-mir-21 loop; [1]
  normalised indicator fluorescence: 0.985
hsa-mir-21 loop; [2]
  normalised indicator fluorescence: 1.08
hsa-mir-221 loop; [1]
  normalised indicator fluorescence: 1.01
hsa-mir-221 loop; [2]
  normalised indicator fluorescence: 1.08
hsa-mir-374a loop; [1]
  normalised indicator fluorescence: 1.05
hsa-mir-374a loop; [2]
  normalised indicator fluorescence: 1.18
hsa-mir-6850 loop; [1]
  normalised indicator fluorescence: 0.886
hsa-mir-6850 loop; [2]
  normalised indicator fluorescence: 1

## C/C1=C/CC[C@H](C)C(=O)C[C@@H](C(C)C)C(=O)C1 [Curdione]
hsa-mir-191 loop; [1]
  normalised indicator fluorescence: 1.05
hsa-mir-191 loop; [2]
  normalised indicator fluorescence: 1.02
hsa-mir-21 loop; [1]
  normalised indicator fluorescence: 1.04
hsa-mir-21 loop; [2]
  normalised indicator fluorescence: 1.09
hsa-mir-221 loop; [1]
  normalised indicator fluorescence: 1.05
hsa-mir-221 loop; [2]
  normalised indicator fluorescence: 1.16
hsa-mir-374a loop; [1]
  normalised indicator fluorescence: 1.07
hsa-mir-374a loop; [2]
  normalised indicator fluorescence: 1.26
hsa-mir-6850 loop; [1]
  normalised indicator fluorescence: 1.14
hsa-mir-6850 loop; [2]
  normalised indicator fluorescence: 1.06

## O=c1ncn2nc(Sc3ccc(F)cc3F)ccc2c1-c1c(Cl)cccc1Cl [Neflamapimod]
hsa-mir-191 loop; [1]
  normalised indicator fluorescence: 1.04
hsa-mir-191 loop; [2]
  normalised indicator fluorescence: 1.05
hsa-mir-21 loop; [1]
  normalised indicator fluorescence: 0.973
hsa-mir-21 loop; [2]
  normalised indicator fluorescence: 1.04
hsa-mir-221 loop; [1]
  normalised indicator fluorescence: 1.03
hsa-mir-221 loop; [2]
  normalised indicator fluorescence: 1.22
hsa-mir-374a loop; [1]
  normalised indicator fluorescence: 1.07
hsa-mir-374a loop; [2]
  normalised indicator fluorescence: 1.3
hsa-mir-6850 loop; [1]
  normalised indicator fluorescence: 0.955
hsa-mir-6850 loop; [2]
  normalised indicator fluorescence: 1.02

## CCc1oc2ccccc2c1C(=O)c1cc(Br)c(O)c(Br)c1 [Benzbromarone]
hsa-mir-191 loop; [1]
  normalised indicator fluorescence: 0.976
hsa-mir-191 loop; [2]
  normalised indicator fluorescence: 1.01
hsa-mir-21 loop; [1]
  normalised indicator fluorescence: 0.927
hsa-mir-21 loop; [2]
  normalised indicator fluorescence: 1.05
hsa-mir-221 loop; [1]
  normalised indicator fluorescence: 1
hsa-mir-221 loop; [2]
  normalised indicator fluorescence: 1.09
hsa-mir-374a loop; [1]
  normalised indicator fluorescence: 1.16
hsa-mir-374a loop; [2]
  normalised indicator fluorescence: 1.34
hsa-mir-6850 loop; [1]
  normalised indicator fluorescence: 0.95
hsa-mir-6850 loop; [2]
  normalised indicator fluorescence: 1.04

## Cc1c(C)c2c(c(C)c1O)CCC(C)(C(=O)O)O2 (stereo not given) [Trolox]
hsa-mir-191 loop; [1]
  normalised indicator fluorescence: 1.03
hsa-mir-191 loop; [2]
  normalised indicator fluorescence: 1.05
hsa-mir-21 loop; [1]
  normalised indicator fluorescence: 1.02
hsa-mir-21 loop; [2]
  normalised indicator fluorescence: 0.957
hsa-mir-221 loop; [1]
  normalised indicator fluorescence: 1.05
hsa-mir-221 loop; [2]
  normalised indicator fluorescence: 1.12
hsa-mir-374a loop; [1]
  normalised indicator fluorescence: 1.11
hsa-mir-374a loop; [2]
  normalised indicator fluorescence: 1.22
hsa-mir-6850 loop; [1]
  normalised indicator fluorescence: 1.02
hsa-mir-6850 loop; [2]
  normalised indicator fluorescence: 1.07

## C[C@@H]1O[C@@H](O[C@@H]2[C@@H](O)[C@H](OCCc3ccc(O)c(O)c3)O[C@H](CO)[C@H]2OC(=O)/C=C/c2ccc(O)c(O)c2)[C@H](O)[C@H](O)[C@H]1O [Verbascoside]
hsa-mir-191 loop; [1]
  normalised indicator fluorescence: 1.1
hsa-mir-191 loop; [2]
  normalised indicator fluorescence: 1.02
hsa-mir-21 loop; [1]
  normalised indicator fluorescence: 1.13
hsa-mir-21 loop; [2]
  normalised indicator fluorescence: 1.01
hsa-mir-221 loop; [1]
  normalised indicator fluorescence: 1.07
hsa-mir-221 loop; [2]
  normalised indicator fluorescence: 0.949
hsa-mir-374a loop; [1]
  normalised indicator fluorescence: 1.46
hsa-mir-374a loop; [2]
  normalised indicator fluorescence: 1.14
hsa-mir-6850 loop; [1]
  normalised indicator fluorescence: 1.02
hsa-mir-6850 loop; [2]
  normalised indicator fluorescence: 1.02

## C[S+]([O-])c1ccc(-c2nc(-c3ccc(F)cc3)c(-c3ccncc3)[nH]2)cc1 (stereo not given)
hsa-mir-191 loop; [1]
  normalised indicator fluorescence: 0.969
hsa-mir-191 loop; [2]
  normalised indicator fluorescence: 1.02
hsa-mir-21 loop; [1]
  normalised indicator fluorescence: 1.05
hsa-mir-21 loop; [2]
  normalised indicator fluorescence: 1.02
hsa-mir-221 loop; [1]
  normalised indicator fluorescence: 1.01
hsa-mir-221 loop; [2]
  normalised indicator fluorescence: 1.05
hsa-mir-374a loop; [1]
  normalised indicator fluorescence: 1.07
hsa-mir-374a loop; [2]
  normalised indicator fluorescence: 1.04
hsa-mir-6850 loop; [1]
  normalised indicator fluorescence: 1.08
hsa-mir-6850 loop; [2]
  normalised indicator fluorescence: 1.04

## O=C(/C=C/C=C/c1ccc2c(c1)OCO2)N1CCCCC1 [Piperine]
hsa-mir-191 loop; [1]
  normalised indicator fluorescence: 1.02
hsa-mir-191 loop; [2]
  normalised indicator fluorescence: 1.01
hsa-mir-21 loop; [1]
  normalised indicator fluorescence: 0.903
hsa-mir-21 loop; [2]
  normalised indicator fluorescence: 1.05
hsa-mir-221 loop; [1]
  normalised indicator fluorescence: 0.997
hsa-mir-221 loop; [2]
  normalised indicator fluorescence: 0.908
hsa-mir-374a loop; [1]
  normalised indicator fluorescence: 1.16
hsa-mir-374a loop; [2]
  normalised indicator fluorescence: 1.16
hsa-mir-6850 loop; [1]
  normalised indicator fluorescence: 1.13
hsa-mir-6850 loop; [2]
  normalised indicator fluorescence: 1.04

## O=C(Nc1nc2ccc(NC(=O)C34CC5CC(CC(C5)C3)C4)cc2s1)c1ccccc1
hsa-mir-191 loop; [1]
  normalised indicator fluorescence: 1
hsa-mir-191 loop; [2]
  normalised indicator fluorescence: 1.02
hsa-mir-21 loop; [1]
  normalised indicator fluorescence: 0.991
hsa-mir-21 loop; [2]
  normalised indicator fluorescence: 1.02
hsa-mir-221 loop; [1]
  normalised indicator fluorescence: 1.14
hsa-mir-221 loop; [2]
  normalised indicator fluorescence: 1.05
hsa-mir-374a loop; [1]
  normalised indicator fluorescence: 1.1
hsa-mir-374a loop; [2]
  normalised indicator fluorescence: 1.06
hsa-mir-6850 loop; [1]
  normalised indicator fluorescence: 0.997
hsa-mir-6850 loop; [2]
  normalised indicator fluorescence: 0.982

## Cc1cc(NC(=O)c2cccc(NC(=O)/C=C/CN(C)C)c2)ccc1Nc1nccc(-c2cccnc2)n1
hsa-mir-191 loop; [1]
  normalised indicator fluorescence: 1.03
hsa-mir-191 loop; [2]
  normalised indicator fluorescence: 1.05
hsa-mir-21 loop; [1]
  normalised indicator fluorescence: 0.972
hsa-mir-21 loop; [2]
  normalised indicator fluorescence: 1.01
hsa-mir-221 loop; [1]
  normalised indicator fluorescence: 1.04
hsa-mir-221 loop; [2]
  normalised indicator fluorescence: 1.02
hsa-mir-374a loop; [1]
  normalised indicator fluorescence: 1.08
hsa-mir-374a loop; [2]
  normalised indicator fluorescence: 1.05
hsa-mir-6850 loop; [1]
  normalised indicator fluorescence: 1.06
hsa-mir-6850 loop; [2]
  normalised indicator fluorescence: 0.942

## CCNC(=O)c1noc(-c2cc(C(C)C)c(O)cc2O)c1-c1ccc(CN2CCOCC2)cc1 [Luminespib]
hsa-mir-191 loop; [1]
  normalised indicator fluorescence: 1.08
hsa-mir-191 loop; [2]
  normalised indicator fluorescence: 1.05
hsa-mir-21 loop; [1]
  normalised indicator fluorescence: 1.03
hsa-mir-21 loop; [2]
  normalised indicator fluorescence: 1.02
hsa-mir-221 loop; [1]
  normalised indicator fluorescence: 1.06
hsa-mir-221 loop; [2]
  normalised indicator fluorescence: 1.05
hsa-mir-374a loop; [1]
  normalised indicator fluorescence: 1.04
hsa-mir-374a loop; [2]
  normalised indicator fluorescence: 1.15
hsa-mir-6850 loop; [1]
  normalised indicator fluorescence: 1.01
hsa-mir-6850 loop; [2]
  normalised indicator fluorescence: 1.06

## O=CN1CC/C(=C/c2ccc3c(c2)OCO3)C1=O
hsa-mir-191 loop; [1]
  normalised indicator fluorescence: 1.04
hsa-mir-191 loop; [2]
  normalised indicator fluorescence: 1.04
hsa-mir-21 loop; [1]
  normalised indicator fluorescence: 0.922
hsa-mir-21 loop; [2]
  normalised indicator fluorescence: 1.01
hsa-mir-221 loop; [1]
  normalised indicator fluorescence: 1.03
hsa-mir-221 loop; [2]
  normalised indicator fluorescence: 0.986
hsa-mir-374a loop; [1]
  normalised indicator fluorescence: 1.1
hsa-mir-374a loop; [2]
  normalised indicator fluorescence: 1.08
hsa-mir-6850 loop; [1]
  normalised indicator fluorescence: 1
hsa-mir-6850 loop; [2]
  normalised indicator fluorescence: 1.03

## Oc1cc(O)c2c(c1)O[C@H](c1ccc(O)c(O)c1)[C@@H](O)C2 [Cianidanol]
hsa-mir-191 loop; [1]
  normalised indicator fluorescence: 1.01
hsa-mir-191 loop; [2]
  normalised indicator fluorescence: 1.07
hsa-mir-21 loop; [1]
  normalised indicator fluorescence: 0.93
hsa-mir-21 loop; [2]
  normalised indicator fluorescence: 1.06
hsa-mir-221 loop; [1]
  normalised indicator fluorescence: 1.16
hsa-mir-221 loop; [2]
  normalised indicator fluorescence: 1.07
hsa-mir-374a loop; [1]
  normalised indicator fluorescence: 1.26
hsa-mir-374a loop; [2]
  normalised indicator fluorescence: 1.17
hsa-mir-6850 loop; [1]
  normalised indicator fluorescence: 1
hsa-mir-6850 loop; [2]
  normalised indicator fluorescence: 1.07

## O=c1cc(-c2ccc(O)cc2)oc2cc(O)cc(O)c12 [Apigenin]
hsa-mir-191 loop; [1]
  normalised indicator fluorescence: 1.03
hsa-mir-191 loop; [2]
  normalised indicator fluorescence: 1.05
hsa-mir-21 loop; [1]
  normalised indicator fluorescence: 0.934
hsa-mir-21 loop; [2]
  normalised indicator fluorescence: 1
hsa-mir-221 loop; [1]
  normalised indicator fluorescence: 1.04
hsa-mir-221 loop; [2]
  normalised indicator fluorescence: 1.03
hsa-mir-374a loop; [1]
  normalised indicator fluorescence: 1.05
hsa-mir-374a loop; [2]
  normalised indicator fluorescence: 1.22
hsa-mir-6850 loop; [1]
  normalised indicator fluorescence: 0.954
hsa-mir-6850 loop; [2]
  normalised indicator fluorescence: 1.06
